Consider 85 compounds from publication PMC4336329 (PLoS ONE, 2015).

Hit rate of the full screen: of about 310,000 compounds, about 2,200 (0.71%) showed an effect of 50% or more. The effect is printed as a negative number. The sample holds strong results, similar compounds and a random draw of the others, so the mix is not that of the screen.

The assay deals with human ether-à-go-go-related gene (hERG) potassium channel (human, UniProt Q12809). The experiment in a line: primary screen, population patch clamp on CHO cells stably expressing hERG; higher = less effect of the substance.
human ether-à-go-go-related gene (hERG) potassium channel, sequence (Q12809 whole entry, looked up): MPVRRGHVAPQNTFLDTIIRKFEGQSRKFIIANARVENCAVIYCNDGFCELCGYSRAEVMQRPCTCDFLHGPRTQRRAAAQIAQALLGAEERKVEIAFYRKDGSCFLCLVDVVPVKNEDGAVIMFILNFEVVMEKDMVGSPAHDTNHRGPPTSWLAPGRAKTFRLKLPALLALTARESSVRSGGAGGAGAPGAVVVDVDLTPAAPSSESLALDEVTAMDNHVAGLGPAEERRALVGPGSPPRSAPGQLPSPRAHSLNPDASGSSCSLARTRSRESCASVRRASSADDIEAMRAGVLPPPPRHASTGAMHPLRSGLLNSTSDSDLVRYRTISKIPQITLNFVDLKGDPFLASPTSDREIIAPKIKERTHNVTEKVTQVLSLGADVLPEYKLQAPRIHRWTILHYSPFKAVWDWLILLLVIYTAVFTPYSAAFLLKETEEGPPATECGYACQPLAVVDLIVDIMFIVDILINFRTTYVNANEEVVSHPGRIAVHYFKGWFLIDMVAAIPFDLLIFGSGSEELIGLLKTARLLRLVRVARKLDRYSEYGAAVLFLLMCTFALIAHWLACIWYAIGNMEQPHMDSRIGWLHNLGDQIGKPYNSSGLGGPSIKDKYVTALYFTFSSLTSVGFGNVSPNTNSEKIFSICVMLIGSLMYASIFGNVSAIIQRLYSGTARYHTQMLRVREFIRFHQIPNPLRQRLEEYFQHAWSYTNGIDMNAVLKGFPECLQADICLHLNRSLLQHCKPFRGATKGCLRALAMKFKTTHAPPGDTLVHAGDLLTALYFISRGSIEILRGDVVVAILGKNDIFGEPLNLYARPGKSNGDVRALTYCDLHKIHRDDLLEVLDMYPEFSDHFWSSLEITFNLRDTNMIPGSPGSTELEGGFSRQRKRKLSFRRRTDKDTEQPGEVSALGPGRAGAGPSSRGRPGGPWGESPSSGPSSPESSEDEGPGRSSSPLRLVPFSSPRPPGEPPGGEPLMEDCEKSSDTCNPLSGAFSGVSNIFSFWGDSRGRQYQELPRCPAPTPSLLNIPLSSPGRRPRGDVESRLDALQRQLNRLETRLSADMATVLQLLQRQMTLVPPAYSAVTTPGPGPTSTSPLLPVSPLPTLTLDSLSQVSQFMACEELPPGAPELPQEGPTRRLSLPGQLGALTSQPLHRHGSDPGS
Consider `Cc1ccc2cc(CCNC(=O)c3ccc(S(=O)(=O)N4CCOCC4)cc3)c(=O)[nH]c2c1C`, for which the “hERG current change (%, negative = inhibition) at 1uM” value worked out at 11.8%.
Turning to `CCN(CC1CCCO1)C(=O)c1cc(COc2ccc(OC)cc2Cl)on1` (stereo not shown), the “hERG current change (%, negative = inhibition) at 1uM” value was found to be 5.36%.
As to `Cc1cc(NC(=O)NCc2ccccc2)c(=O)n(Cc2ccccc2F)c1`, the “hERG current change (%, negative = inhibition) at 1uM” value stood at 7.05%.
For `O=C(N/C(=C\c1cccc([N+](=O)[O-])c1)C(=O)N1CCOCC1)c1ccc([N+](=O)[O-])cc1` the value was -2.31%.
In the case of `Cc1ccc(NC(=O)CCN2CCN(C/C=C/c3ccccc3)CC2)cc1C.Cl` it was -53.2%.
For the compound `Cc1ccc(OCC(O)Cn2c(=N)n(CCN3CCOCC3)c3ccccc32)cc1.Cl` (stereo not shown), the “hERG current change (%, negative = inhibition) at 1uM” value worked out at -9.7%.
In the case of `Br.COc1ccccc1NS(=O)(=O)c1cc(N2Cc3ccccc3C2=N)ccc1N1CCOCC1` it was -61.2%; in that of `Cc1ccc(OCC(O)CN2CCN(Cc3ccc4c(c3)OCO4)CC2)cc1C.Cl` (stereo not shown), 5.88%.
With `COc1ccc(CCN(C)C2CCCN(S(=O)(=O)c3ccc(C)cc3)C2)cc1OC` (stereo not shown), the “hERG current change (%, negative = inhibition) at 1uM” value was -82.1%.
For the compound `CN(Cc1ccccc1)C(=O)CCc1ccccc1`, the “hERG current change (%, negative = inhibition) at 1uM” value was 13.8%.
In the case of `COc1ccc(/C=C(/NC(=O)c2ccccc2)C(=O)N2CCCC2)cc1OC` it was 14.3%.
Regarding `CCN=C(NCC)SC1CC(=O)N(c2ccc(OCC)cc2)C1=O` (stereo not shown), the “hERG current change (%, negative = inhibition) at 1uM” value stood at 7.6%.
In the case of `CN(C)S(=O)(=O)N1CCC(CO)(CCc2ccccc2)CC1` it was 12%; in that of `C=CCC(=O)N(CC)CC1CCCN(CCc2cccc(F)c2)C1` (stereo not shown), -17.6%.
For `O=C(Nc1ccccc1C(=O)N1CCCCCC1)c1ccccc1Cl`, the “hERG current change (%, negative = inhibition) at 1uM” value is listed as 13.6%.
For `COc1nnc(-c2ccc(C)c(S(=O)(=O)N(C)C)c2)c2ccccc12` the value was -53.6%.
In the case of `Cc1ccc2nc(N(CCCN(C)C)C(=O)c3ccco3)sc2c1.Cl` it was -9.63%; in that of `O=P1(O)C=C(c2ccccc2)OC(c2ccccc2)=C1`, 14.1%; in that of `NC(=O)CSc1nnc(CNc2ccc(F)cc2)n1CC1CCCO1` (stereo not shown), -1.77%.
For `O=C(C[n+]1cccc2ccccc21)c1ccc([N+](=O)[O-])cc1.[Br-]` the value was -53.8%.
As to `CCOC(=O)c1[nH]c2ccc(OC)cc2c1NC(=O)CCN1CCN(Cc2ccccc2)CC1`, the “hERG current change (%, negative = inhibition) at 1uM” value is -36%.
For the compound `N#CCC(=O)Nc1nc(-c2ccc3c(c2)OCCO3)cs1`, the “hERG current change (%, negative = inhibition) at 1uM” value is 8.5%.
Turning to `OC1CCCN(Cc2cccc3ccccc23)C1` (stereo not shown), the “hERG current change (%, negative = inhibition) at 1uM” value is 14.7%.
In the case of `O=[N+]([O-])c1ccc(OCCCCCN2CCOCC2)cc1` it was -24.9%.
In the case of `CCn1c(/N=C/c2ccc(OC)cc2O)nc2ccccc21` it was 14%; in that of `O=C(c1sc2cc([N+](=O)[O-])ccc2c1Cl)N1CCOCC1`, 0.235%.
In the case of `COCCCNC(=O)CS(=O)(=O)Cc1nc(-c2cccc(OC)c2)oc1C` it was 11.3%.
As to `CC(C)OCCCNC(=O)c1c(N)n(CC2CCCO2)c2nc3ccccc3nc12` (stereo not shown), the “hERG current change (%, negative = inhibition) at 1uM” value is 6.34%.
In the case of `Fc1ccc(-n2cc(CNCCc3ccncc3)c(-c3ccccc3Cl)n2)cc1`, the “hERG current change (%, negative = inhibition) at 1uM” value is given as -3.18%.
For `CN(CCOc1ccccc1)C(=O)C1CCC(=O)N(CCc2ccc(Cl)cc2)C1` (stereo not shown) the value was -51.2%; for `Cc1ccc(CNC(=O)COC(=O)c2ccc(S(=O)(=O)N(C)C)cc2)cc1`, 17.8%.
For `O=C(c1cc2cc(F)ccc2[nH]1)N(Cc1cccnc1)CC1CCCN(C2CCCCC2)C1` (stereo not shown) the value was -81%.
In the case of `CCOc1ccc(/C=C(/NC(=O)c2ccc(Cl)cc2)C(=O)O)cc1OCC` it was -4.42%.
As for `O=S(=O)(c1ccccc1)N1CCN(c2ccnc3cc(Cl)ccc23)CC1`, the “hERG current change (%, negative = inhibition) at 1uM” value is reported as -79.9%.
In the case of `Cc1cc2cc(C(c3nnnn3Cc3ccco3)N3CCCCC3)c(=O)[nH]c2cc1C` (stereo not shown) it was 6.29%; in that of `CCN(Cc1ccncc1)C(=O)c1cc(COc2c(F)cccc2F)on1`, -8.09%.
In the case of `Cc1ccc(NC(=O)C(c2ccc(Cl)cc2)N2CCOCC2)cc1` (stereo not shown) it was 16.1%; in that of `COc1cc(NC(=O)C(C)Oc2ccccc2)c(OC)cc1NC(=O)c1ccccc1` (stereo not shown), 13.2%; in that of `CCN(c1ccccc1)S(=O)(=O)c1ccc2[nH]c(=O)[nH]c2c1`, 8.82%.
In the case of `O=C(CCc1nnc(CCCCc2ccccc2)o1)NCCN1CCOC1=O` it was 9.65%; in that of `CSC(=NC#N)N1CCN(c2ccc(Cl)cc2)CC1`, -6.45%; in that of `N=c1c2c(-c3ccccc3)c(-c3ccccc3)n(Cc3ccco3)c2ncn1CCCn1ccnc1`, -63.6%.
In the case of `CCOC(=O)C1(Cc2cccc(OC)c2)CCN(Cc2cnc(N)nc2)CC1`, the “hERG current change (%, negative = inhibition) at 1uM” value is reported as 5.79%.
For `NC1=NC[C@@H](Cc2ccc(O)cc2)N1CCC12CC3CC(CC(C3)C1)C2`, the “hERG current change (%, negative = inhibition) at 1uM” value was 10.4%.
As to `CCN(CC)CCCN(C(=O)c1cccs1)c1nc(-c2ccc(OC)cc2)cs1`, the “hERG current change (%, negative = inhibition) at 1uM” value is on record as -71.8%.
For `F[B-](F)(F)F.OCCCCC[NH+]=c1cc(-c2ccccc2)oc2ccc(Cl)cc12` the value was -86.1%; for `Cc1cc(C)c(S(=O)(=O)NCc2ccncc2)c(C)c1`, 5.64%.
In the case of `CC(=O)c1ccc(N2CCCCCC2)c(F)c1` it was 0.156%; in that of `O=C(CN1CCN(CC(=O)Nc2ccccc2Cl)CC1)Nc1ccc(F)c(F)c1`, -74%; in that of `CCOC(=O)N1CCN(Cc2cc(=O)oc3cc4c(cc23)CCC4)CC1`, -3.49%.
For `O=C(CN1CCN(S(=O)(=O)c2ccc(F)cc2)CC1)Nc1ccc2c(c1)OCO2` the value was -8%.
For the compound `O=C(O)C(=O)O.OCc1ccccc1OCCCN1CCC(Cc2ccccc2)CC1`, the “hERG current change (%, negative = inhibition) at 1uM” value was -65.9%.
For `COc1ccc(C(C)=O)cc1CN1C(=O)NC2(CCCCCCC2)C1=O`, the “hERG current change (%, negative = inhibition) at 1uM” value is 19.8%.
Regarding `Cc1ccccc1C(=O)Nc1ccnn1C1CCN(Cc2ccccn2)CC1`, the “hERG current change (%, negative = inhibition) at 1uM” value is -14.6%.
With `COc1ccc(CCN2CC(C(=O)N(C)Cc3ccccc3OC)CCC2=O)cc1` (stereo not shown), the “hERG current change (%, negative = inhibition) at 1uM” value was determined as 26.7%.
In the case of `Cc1ccc(COC(=O)c2cc([N+](=O)[O-])ccc2N2CCOCC2)cc1` it was -21%; in that of `COc1ccc(-n2c(-c3cccc(C)c3[N+](=O)[O-])n[nH]c2=S)cc1`, 7.34%; in that of `O=C1CC2(CCN(C(=O)c3c(F)cccc3F)CC2)Oc2ccccc21`, -3.63%.
As for `COc1ccc(-n2ccnc2CN2CCCC(CO)(Cc3cccc(OC)c3)C2)cc1` (stereo not shown), the “hERG current change (%, negative = inhibition) at 1uM” value is recorded as 0.509%.
Take `COc1ccc(S(=O)(=O)N2CCN(Cc3ccc(Cl)cc3)CC2)cc1`: the “hERG current change (%, negative = inhibition) at 1uM” value is -4.05%.
In the case of `CCOc1ccc(C(=O)Nc2ccc(S(=O)(=O)N3C[C@@H]4C[C@@H](C3)c3cccc(=O)n3C4)cc2)cc1`, the “hERG current change (%, negative = inhibition) at 1uM” value is given as -1.43%.
For `CC(Nc1nc(N2CCOCC2)nc2ccccc12)c1ccccc1` (stereo not shown) the value was -52.7%.
For the compound `O=C(Nc1ccccc1Cl)c1ccc(S(=O)(=O)NCC2CCCO2)cc1` (stereo not shown), the “hERG current change (%, negative = inhibition) at 1uM” value was -7.62%.
In the case of `O=C(CSc1nnc(COc2ccccc2)o1)NC1CC2CCC1C2` (stereo not shown), the “hERG current change (%, negative = inhibition) at 1uM” value is reported as 14.8%.
For the compound `CN(C)c1ccc(NC(=O)CSc2nc3ccccc3c(=O)n2CC2CCCO2)cc1` (stereo not shown), the “hERG current change (%, negative = inhibition) at 1uM” value is 17.3%.
For the compound `CCN1c2ccccc2-c2nc3ccccc3n2C1c1cccs1` (stereo not shown), the “hERG current change (%, negative = inhibition) at 1uM” value is 4.28%.
For `CCn1nc(C)c(CN2CCC(C(=O)Nc3cccc(-c4cccc(F)c4)c3)CC2)c1C` the value was -6.47%.
As for `Cn1c(=O)[nH]c(=O)c2c1nc(SCCN1CCOCC1)n2CCCc1ccccc1`, the “hERG current change (%, negative = inhibition) at 1uM” value came out at -6.15%.
For `COc1ccc(N2CCN(C(=O)c3ccc(C)c(NC(=O)c4ccco4)c3)CC2)cc1` the value was -53.7%; for `Cc1ccccc1-n1cc(-c2ccc(Br)cc2)nc1SCC(N)=O`, 10.3%; for `COc1ccc(C(=O)C2CCN(C(=O)c3ccc(F)cc3)CC2)cc1`, 2.02%.
As to `O=[N+]([O-])c1ccc(CN2CCN(Cc3c[nH]c4ccccc34)CC2)cc1`, the “hERG current change (%, negative = inhibition) at 1uM” value was -73.7%.
As to `O=C(c1sc2cccc(F)c2c1Cl)N1CCN(c2ncccn2)CC1`, the “hERG current change (%, negative = inhibition) at 1uM” value was -65.4%.
In the case of `CC(CCc1ccccc1)NC(=O)COC(=O)c1ccc([N+](=O)[O-])cc1` (stereo not shown) it was 5.37%; in that of `COc1ccc(CN2C=C3C(=O)C(C)(OC(=O)C4CCCC4)C(=O)C=C3C=C2c2ccsc2)cc1` (stereo not shown), -2.57%; in that of `Cc1cccn2c(=O)c3cc(C(=O)NC4CCCCC4)n(C)c3nc12`, 13.8%.
Consider `CC(=O)Oc1ccc(-c2nc3c(C)cccc3c(=O)o2)cc1`, for which the “hERG current change (%, negative = inhibition) at 1uM” value is listed as 11.9%.
In the case of `C=CCC1c2cccc(C(=O)O)c2C(=O)N1c1cccc(C)c1` (stereo not shown) it was 11.5%; in that of `O=C(c1cc(-c2ccc(Cl)cc2)n(-c2ccc(Cl)c(Cl)c2)n1)N1CCOCC1`, 5.69%.
In the case of `O=C(CN1CCC(Cc2ccccc2)CC1)N1CCc2ccccc2C1` it was -62.2%; in that of `CCOC(=O)c1c(NC(=S)Nc2ccccc2)sc2c1CCN(CCc1ccccc1)C2`, 2.54%.
For `CCCCNC(=O)[C@H]1C[C@H]1[C@@H](O)[C@H](CO)NC(=O)[C@H](Cc1ccccc1)NC(=O)OC(C)(C)C`, the “hERG current change (%, negative = inhibition) at 1uM” value was determined as 11.5%.
Regarding `CCOc1ccccc1CN1CCN(Cc2[nH]c3ccccc3c2C)CC1CCO` (stereo not shown), the “hERG current change (%, negative = inhibition) at 1uM” value amounted to -13%.
For `Cc1ccc(N2NC(=O)/C(=C\c3cc4c(cc3[N+](=O)[O-])OCO4)C2=O)cc1C` the value was 0.881%; for `Cc1ccc(NC2CCCN(C(=O)c3ccc(-n4ccnc4)cc3)C2)cc1C` (stereo not shown), -4.71%.
